This is an account of results in PubChem BioAssay (NCI).

This is part of a sample that, as a whole, favours compounds with a hit. Of some 83,000 tested, about 20% had one in any assay.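 Note: values are percent growth. 100 is the growth of untreated cells, values between 100 and 0 indicate rising inhibition; between -100 and 0 indicates cell death.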 Values without a mark were called inactive. Active and inactive are the calls of the source. How the source made its calls: active means growth percent below 10; inactive means the rest.

Among the test systems are DU-145 prostate; K-562 leukemia; MALME-3M melanoma; MDA-MB-231 breast; RXF 393 renal; SF-268 CNS; SF-295 CNS; SF-539 CNS; UACC-257 melanoma; M14 melanoma; HCT-15 colon; HT29 colon; SNB-75 CNS; SNB-19 CNS; U251 CNS; PC-3 prostate; SK-MEL-5 melanoma; UACC-62 melanoma; LOX IMVI melanoma; SK-MEL-28 melanoma.
Assay in all cases: NCI-60 one-dose screen, 48 h (100 = growth as untreated, 0 = no growth, -100 = all killed)
Common to all, as to conditions: 10 µM unless noted

As to `CCN1CCN(CC(=O)Nc2nc3ccc(NCc4ccc(F)cc4)cc3s2)CC1`, the growth in the test on DU-145 prostate is 95.1%; in the test on K-562 leukemia, 58.8%; in the test with MALME-3M melanoma, 90.7%; with MDA-MB-231 breast it was 91%; with RXF 393 renal, 94.8%; with SF-268 CNS it was 94.3%. In addition, the growth with SF-295 CNS was 99%; with SF-539 CNS it was 74.1%; in the test with UACC-257 melanoma it was 108%; in the test on M14 melanoma it was 91.4%; with HCT-15 colon it was 67.3%; with HT29 colon, 77.4%. Also, the growth in the test on SNB-75 CNS was 90.8%; in the test on SNB-19 CNS it was 99.2%; in the test on U251 CNS, 81.9%; in the test on PC-3 prostate, 78.9%; in the test on SK-MEL-5 melanoma it was 90.8%; in the test on UACC-62 melanoma it was 87.4%. Besides, the growth with LOX IMVI melanoma was 78.6%; with SK-MEL-28 melanoma, 102%.
On to `CNCc1cccc2c1OCCOCCOCCNS(=O)(=O)c1ccc(cc1)-c1cnc(N)c(n1)C(=O)N2`, for which the growth with DU-145 prostate was 21.1%; with K-562 leukemia, 9.35% (active); in the test with MALME-3M melanoma, 29.9%; in the test on MDA-MB-231 breast it was 30.4%; in the test with RXF 393 renal it was -11.5% (active); in the test with SF-268 CNS, 35.7%. Also, the growth was 70.3% in the test on SF-295 CNS; 7.45% (active) in the test on SF-539 CNS; 61.3% in the test with UACC-257 melanoma; 26% in the test on M14 melanoma; 89.8% in the test on HCT-15 colon; 12.4% in the test with HT29 colon. The growth with SNB-75 CNS was 65.4%; with SNB-19 CNS, 18.2%; in the test with U251 CNS, 14.1%; with PC-3 prostate it was 20.1%; with SK-MEL-5 melanoma, 77%; in the test on UACC-62 melanoma it was 23.2%. Besides, the growth is 2.85% (active) with LOX IMVI melanoma and 51% in the test with SK-MEL-28 melanoma.
On to `COC(=O)c1c2c(c(C)[n+]([O-])c1C)C(=O)C(NCc1ccc(OC)cc1)=CC2=O`, for which the growth was 43.9% in the test with DU-145 prostate; 11.4% in the test with K-562 leukemia; -92.8% (active) with MALME-3M melanoma; 5.7% (active) in the test on MDA-MB-231 breast; 47.3% in the test on RXF 393 renal; 22.5% with SF-268 CNS. Further, the growth with SF-295 CNS is 66.6%; in the test with SF-539 CNS, 10.4%; with UACC-257 melanoma, -47.5% (active); in the test on M14 melanoma, 13.3%; in the test on HCT-15 colon it was 9.67% (active); with HT29 colon it was 9.48% (active). Also, the growth was 127% in the test on SNB-75 CNS; 5.27% (active) with SNB-19 CNS; -13.9% (active) in the test with U251 CNS; 4.67% (active) in the test on PC-3 prostate; -53.1% (active) with SK-MEL-5 melanoma; -27.9% (active) in the test on UACC-62 melanoma. Moreover, the results for the growth in the test on LOX IMVI melanoma and in the test on SK-MEL-28 melanoma were 19% and 61.9%, respectively.
Take `O=C(NNC(=O)c1ccc(NC(=O)c2ccccn2)cc1)Nc1ccc2ccccc2c1`: the growth with DU-145 prostate was 110%; in the test with K-562 leukemia it was 106%; in the test with MALME-3M melanoma, 123%; in the test on MDA-MB-231 breast, 115%; in the test on RXF 393 renal, 116%; in the test with SF-268 CNS, 101%. Moreover, the growth in the test with SF-295 CNS was 103%; in the test with SF-539 CNS, 69%; in the test with UACC-257 melanoma, 120%; with M14 melanoma, 115%; with HCT-15 colon, 105%; in the test on HT29 colon it was 109%. Further, the growth was 109% in the test with SNB-75 CNS; 91.8% in the test on SNB-19 CNS; 101% in the test with U251 CNS; 107% in the test on PC-3 prostate; 102% in the test with SK-MEL-5 melanoma; 108% with UACC-62 melanoma. Moreover, the growth with LOX IMVI melanoma is 115%; in the test with SK-MEL-28 melanoma, 110%.
On to `Cn1cc(-c2nn3cc(-c4cccs4)nc3s2)c2cc(F)ccc21`, for which the growth with DU-145 prostate was 51.1%; in the test with K-562 leukemia, 15.5%; in the test on MALME-3M melanoma, 21.2%; with MDA-MB-231 breast, 34.5%; with RXF 393 renal, 64.4%; with SF-268 CNS it was 45.2%. The growth in the test on SF-295 CNS was 28.2%; in the test with SF-539 CNS, 24.3%; in the test on UACC-257 melanoma, 63.4%; with M14 melanoma, 6.34% (active); with HCT-15 colon, 23.5%; with HT29 colon it was 7.69% (active). Also, the growth in the test with SNB-75 CNS was 11.9%; in the test on SNB-19 CNS it was 32.1%; in the test with U251 CNS it was 26%; in the test on PC-3 prostate, 45.2%; in the test with SK-MEL-5 melanoma, 29.3%; with UACC-62 melanoma, 33.1%. The growth in the test on LOX IMVI melanoma is 35.4%; in the test with SK-MEL-28 melanoma, 49.7%.
Consider `C=C(C)[C@@H]1CC[C@]2(C)[C@H](CC=C3[C@@H]4CC(C)(C)CC[C@]4(CO)CC[C@]32C)[C@@]1(C)CCCN`, for which the growth was 44% with DU-145 prostate; -47.7% (active) with K-562 leukemia; -45.7% (active) in the test on MALME-3M melanoma; 27% in the test with MDA-MB-231 breast; 31.6% in the test on RXF 393 renal; 67.6% in the test with SF-268 CNS. The growth was 90.6% in the test on SF-295 CNS; -61.5% (active) in the test on SF-539 CNS; -85.2% (active) in the test on UACC-257 melanoma; -65.5% (active) in the test on M14 melanoma; -71.6% (active) in the test with HCT-15 colon; -52.8% (active) in the test on HT29 colon. The growth in the test on SNB-75 CNS is 39.7%; in the test with SNB-19 CNS it was 79.5%; in the test on U251 CNS it was -86.8% (active); in the test with PC-3 prostate, 21.3%; with SK-MEL-5 melanoma, 55.4%; with UACC-62 melanoma it was 98.8%. For the same compound, the values for the growth with LOX IMVI melanoma and in the test on SK-MEL-28 melanoma were -97.2% (active) and -88.4% (active), respectively.
As to `CC1=C2[C@@H](CC1)[C@]1(C)O[C@@](C3CCCCC3)(C[C@H]1OC(=O)CO)[C@H]2OC(=O)/C=C/c1ccccc1`, the growth in the test with DU-145 prostate was 89.3%; in the test with K-562 leukemia it was 63.5%; with MALME-3M melanoma it was 79.5%; with MDA-MB-231 breast it was 86.4%; in the test with RXF 393 renal, 39.9%; with SF-268 CNS, 31.9%. For the same compound, the growth with SF-295 CNS was 86.5%; in the test with SF-539 CNS, 102%; in the test with UACC-257 melanoma, 84.5%; in the test on M14 melanoma, 91.6%; in the test with HCT-15 colon, 77.9%; with HT29 colon it was 62.7%. The growth with SNB-75 CNS was 72.6%; in the test on SNB-19 CNS, 91.4%; in the test with U251 CNS it was 73.9%; in the test with PC-3 prostate it was 53.2%; with SK-MEL-5 melanoma it was 87.3%; with UACC-62 melanoma, 62.5%. For the same compound, the growth is 82.6% in the test on LOX IMVI melanoma and 101% with SK-MEL-28 melanoma.
